# Test results reported in PubChem BioAssay (NCATS).
# Records with an inconclusive call do not appear. Entries that show only a call come without a potency. The source made the active and inactive calls. Unless noted, the call rests on the fitted dose curve; in most records, active means well fitted curve in the direction sought with a large enough effect; inconclusive means small, poorly fitted or top-dose-only effect, or another doubt; inactive means no such curve, though single readings can be large; an effect the other way counts as inactive or inconclusive.
# Assays:
# [1] = biological target: Calcium and integrin-binding protein 1 (Homo sapiens) (UniProt Q99828); experiment: Confirmatory qHTS for Identification of Calcium Integrin Binding Protein 1 (CIB1) Competitor (AID 1508617); further: nearly all actives have a fitted effect of over 65% in size
# Procedure, shortened: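 FP competition: CIB1-GST (1 uM final) in 5 mM HEPES pH 7.4, 125 mM NaCl, 5 mM CaCl2, 0.01% Tween20 preincubated 15 min RT with compounds (up to 114 uM), then FITC-alphaIIb peptide (100 nM), 15 min RT; Ex 480/Em 540.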
# [2] = qHTS of pediatric cancer cell lines to identify multiple opportunities for drug repurposing: Primary screen for SK-N-SH cells (AID 1347098); settings: SK-N-SH viability, CellTiter-Glo luminescence, 48 h; further: potency means the concentration at half of the fitted maximal effect; nearly all actives have a fitted effect of over 65% in size
# Procedure, shortened: (§1)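 Cells (500-1,000/well) rested 5 h, then received compounds for 48 h; metabolically active cells were measured by CellTiter-Glo luminescence. Final concentrations spanned up to 46 µM (MIPE, 11-point) or 0.59 nM-46 µM (NPC, 8-point) in primary screens, 11-point in follow-ups.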
# [3] = qHTS of pediatric cancer cell lines to identify multiple opportunities for drug repurposing: Primary screen for Rh18 cells (AID 1347102); settings: Rh18 rhabdomyosarcoma viability, CellTiter-Glo luminescence, 48 h; further: potency means the concentration at half of the fitted maximal effect; nearly all actives have a fitted effect of over 65% in size
# Procedure, shortened: as §1
# [4] = qHTS of pediatric cancer cell lines to identify multiple opportunities for drug repurposing: Primary screen for MG 63 (6-TG R) cells (AID 1347105); settings: MG 63 (6-TG R) viability, CellTiter-Glo, 48 h; further: potency means the concentration at half of the fitted maximal effect; nearly all actives have a fitted effect of over 50% in size
# Procedure, shortened: (§2)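 CRCs from 8- or 11-point titrations (lowest final 0.59 nM NPC, 0.78 nM MIPE). Cell viability: CellTiter-Glo after 48 h incubation, 15 min room-temperature development, luminescence imaging.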
# [5] = ZIKV-mCherry secondary qHTS for Zika virus inhibitors (AID 1347158); further: potency means the concentration at half of the fitted maximal effect
# Procedure, shortened: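 After overnight seeding at 37 °C, Vero cells receive compound and then ZIKV-mCherry (MOI 1). Following 48-72 h infection, cells are fixed, counterstained with Hoechst, and imaged; percent infected cells is derived from an mCherry intensity cut-off of 450 RFU.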
# [6] = biological target: Cytochrome P450 3A4 (Homo sapiens) (UniProt P08684); experiment: Cytochrome P450 family 3 subfamily A member 4 (CYP3A4) small molecule antagonists: luciferase qHTS assay (AID 1645841; active means well fitted curve in the direction sought with a large enough effect in the repeat runs; an effect the other way counts as inactive or inconclusive; further: nearly all actives have a fitted effect of over 45% in size)
# Procedure, shortened: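 Luminescent CYP3A4 activity readout: compounds plus enzyme-substrate mix 10 min at room temperature, reaction started with NADPH regenerating system for 1 h, stopped with detection reagent, read after 20 min. Ketoconazole served as control.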
# [7] = qHTS of pediatric cancer cell lines to identify multiple opportunities for drug repurposing: Primary screen for TC32 cells (AID 1347089); further: nearly all actives have a fitted effect of over 60% in size
# Procedure, shortened: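 qHTS, TC32, 48 h drug treatment, CellTiter-Glo luminescence as a proxy for metabolically active cells; primary top concentration 46 µM (MIPE 11-pt, NPC 8-pt); confirmatory 11-pt.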
# [8] = qHTS of pediatric cancer cell lines to identify multiple opportunities for drug repurposing: Primary screen for RD cells (AID 1347104); settings: RD rhabdomyosarcoma viability, CellTiter-Glo luminescence, 48 h; further: potency means the concentration at half of the fitted maximal effect; nearly all actives have a fitted effect of over 55% in size
# Procedure, shortened: as §2
# MCC-13 = experiment: qHTS assay to identify novel small-molecules to repurpose for Merkel cell carcinoma treatment (AID 1296009); settings: MCC and control cell lines, CellTiter-Glo viability, 72 h; series mostly up to 46 µM; further: nearly all actives have a fitted effect of over 60% in size
# Procedure, shortened: (§3)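 After compound transfer in DMSO, plates were kept 72 hr at 37 degree celsius. Luminescent ATP signal from CellTiter-Glo served as viability measure, normalized against DMSO and no-cell controls.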
# MCC-26 = experiment: as above; settings: MCC and control cell lines, CellTiter-Glo viability, 72 h; series mostly up to 46 µM
# Procedure, shortened: as §3
# [9] = S16 Schwann cell viability assay (CellTiter-Glo assay) (AID 624031);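 further: native untransfected S16 rat Schwann cells; cellular ATP luminescence as a viability measure; nearly all actives have a fitted effect of over 70% in size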
# Procedure, shortened: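 Concentration-effect curves come from CellTiter-Glo luminescence of S16 rat Schwann cells after 24 h compound exposure. Each reading was normalized to DMSO wells (0%) and wells without cells, and curves were ranked by r2 and response magnitude.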
# [10] = S16 Schwann cell PMP22 intronic element firefly luciferase assay (AID 624032); further: nearly all actives have a fitted effect of over 30% in size
# Procedure, shortened: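 Luciferase reporter of PMP22 intronic-element expression in stably transfected S16 rat Schwann cells, read by ONE-Glo luminescence after 24 h compound exposure at 37 C. Activity scaled between DMSO (0%) and positive-control PTC124; concentration-effect curves quality-classified.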
# AA1029 = experiment: qHTS profiling for inhibitors of Plasmodium falciparum proliferation (AID 504749); further: nearly all actives have a fitted effect of over 60% in size; further: potency means the concentration at half of the fitted maximal effect; settings: P. falciparum in erythrocytes, SYBR Green DNA, 72 h; series mostly up to 28.7 µM
# Procedure, shortened: (§4)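 Three-day growth assay of blood-stage parasites in erythrocytes (0.3% parasitemia, 2.5% hematocrit) at 37 C, 5% CO2, quantified by SYBR Green DNA staining after overnight detergent lysis.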
# CP211 = experiment: as above; settings: P. falciparum in erythrocytes, SYBR Green DNA, 72 h; series mostly up to 28.7 µM
# Procedure, shortened: as §4
# CP297 = experiment: as above; settings: P. falciparum in erythrocytes, SYBR Green DNA, 72 h; series mostly up to 28.7 µM
# Procedure, shortened: as §4
# CP315 = experiment: as above; settings: P. falciparum in erythrocytes, SYBR Green DNA, 72 h; series mostly up to 28.7 µM
# Procedure, shortened: as §4
# FAB9 = experiment: as above; settings: P. falciparum in erythrocytes, SYBR Green DNA, 72 h; series mostly up to 28.7 µM
# Procedure, shortened: as §4
# ICS = experiment: as above; settings: P. falciparum in erythrocytes, SYBR Green DNA, 72 h; series mostly up to 28.7 µM
# Procedure, shortened: as §4
# JCK = experiment: as above; settings: P. falciparum in erythrocytes, SYBR Green DNA, 72 h; series mostly up to 28.7 µM
# Procedure, shortened: as §4
# PC15 = experiment: as above; settings: P. falciparum in erythrocytes, SYBR Green DNA, 72 h; series mostly up to 28.7 µM
# Procedure, shortened: as §4
# Calcium and integrin-binding protein 1 (Homo sapiens), sequence (Q99828 whole entry, looked up): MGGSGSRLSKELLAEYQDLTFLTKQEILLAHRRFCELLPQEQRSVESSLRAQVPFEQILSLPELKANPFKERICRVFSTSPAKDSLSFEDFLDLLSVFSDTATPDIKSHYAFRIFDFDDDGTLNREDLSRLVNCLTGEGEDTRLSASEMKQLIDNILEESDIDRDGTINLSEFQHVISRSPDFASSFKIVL
# Cytochrome P450 3A4 (Homo sapiens), sequence (P08684 whole entry, looked up): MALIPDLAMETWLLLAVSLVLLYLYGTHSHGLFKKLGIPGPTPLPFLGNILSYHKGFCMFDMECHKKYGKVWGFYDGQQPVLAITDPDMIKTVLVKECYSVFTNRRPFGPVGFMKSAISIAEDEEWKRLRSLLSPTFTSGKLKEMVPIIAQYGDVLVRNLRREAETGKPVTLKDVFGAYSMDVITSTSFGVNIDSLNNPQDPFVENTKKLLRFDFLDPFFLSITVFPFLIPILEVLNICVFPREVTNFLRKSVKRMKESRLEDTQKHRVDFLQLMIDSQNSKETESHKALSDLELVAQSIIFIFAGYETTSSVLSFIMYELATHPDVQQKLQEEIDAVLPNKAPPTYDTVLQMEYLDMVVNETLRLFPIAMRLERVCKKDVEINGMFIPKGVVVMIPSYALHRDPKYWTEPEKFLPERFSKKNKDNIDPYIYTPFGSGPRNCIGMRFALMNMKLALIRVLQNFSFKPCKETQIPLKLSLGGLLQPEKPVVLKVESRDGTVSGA
structure (smiles),measurement,setting,value
Cn1cnc(-c2nccc3c(=O)[nH]c(OCCCC(F)(F)F)nc23)c1,outcome,[1],inactive
CCN(CC)c1ccc(C(=C2C=CC(=[N+](CC)CC)C=C2)c2cc(S(=O)(=O)O)ccc2S(=O)(=O)[O-])cc1,Potency,[2],3.86 µM (active)
same,Potency,[3],11.9 µM (active)
same,Potency,[4],16.8 µM (active)
O=C(NCc1ccc(Oc2ccccc2)cc1)c1nc(-c2cc(Br)c(O)c(Br)c2)no1,Potency,[5],7.08 µM (active)
Cc1ccc(C(=O)N2CCN(c3ccc([N+](=O)[O-])cc3)CC2)cc1Cl,outcome,[6],inactive
CS(=O)(=O)c1ccc(-c2cn3ccccc3n2)cc1,outcome,[7],inactive
same,Potency,[8],23.7 µM (active)
same,outcome,MCC-13,inactive
same,outcome,MCC-26,inactive
O=C(CC1NCCC[C@H]1O)Cn1cnc2cc(Br)c(Cl)cc2c1=O (stereo not given in full),outcome,[9],inactive
same,Potency,[10],inactive
same,Potency,AA1029,1 µM (active)
same,Potency,CP211,3.38 µM (active)
same,Potency,CP297,3.38 µM (active)
same,Potency,CP315,3.01 µM (active)
same,Potency,FAB9,1 µM (active)
same,Potency,ICS,1.12 µM (active)
same,Potency,JCK,2.82 µM (active)
same,Potency,PC15,0.891 µM (active)
CCCCC(=O)N(Cc1ccc(-c2ccccc2-c2nn[nH]n2)cc1)C(C(=O)O)C(C)C (stereo not given),outcome,[9],inactive
same,Potency,[10],inactive
same,Potency,AA1029,inactive
same,Potency,CP211,inactive
same,Potency,CP297,inactive
same,Potency,CP315,inactive
same,Potency,FAB9,inactive
same,Potency,ICS,7.94 µM (active)
same,Potency,JCK,inactive
same,Potency,PC15,inactive
